Source: ChEMBL document CHEMBL3988442, “University of Dundee, Small-Polar-MMV Screening Library” (2021)
Screen size: about 48,000 compounds; about 13,000 (27%) showed an effect of 50% or more. The list shows a part of the results.

These compounds were tested on Wolbachia pipientis (assay: Anti-Wolbachia Cell-Based Screen). Conditions: 5 µM.
Assay type: functional
Set-up: scale not given: in the data most compounds retested in dose-response had high values

Row | Structure (SMILES) | Percent Effect [%]
1 | O=C(O)C(F)(F)F.O=C(O)[C@]12CCCN(Cc3ccsc3)C[C@H]1CN(c1ncccn1)C2 | 0.06928
2 | O=C(NCc1ccccn1)NCc1ccc(Cl)s1 | 100.6
3 | COCCNC(=O)[C@@H](C)[C@@H]1CCc2c(C)cc(OCC(=O)O)c(C)c2C1 | -3.996
4 | CN(C)c1nccc(N(C)C2CCCCC2)n1 | -7.043
5 | Cc1cc(=O)n2nc(Oc3cccc(I)c3)sc2n1 | 98.58
6 | O=C(O)CC(NC(=O)c1cc(Br)c[nH]1)c1ccccc1 (stereo not drawn) | 7.291
7 | O=C(NCCN1C(=O)CCC1=O)c1nc2ccccc2c(=O)[nH]1 | 1.599
8 | CC(=O)NC[C@@H]1C=C(C)[C@H](CC(=O)NCc2cccnc2)C[C@H]1C(C)C | -8.421
9 | CCC(NC(=O)c1cc(CC(C)C)nn1C)c1ccnn1C (stereo not drawn) | 9.016
10 | CN(C)c1ccc(CNC2(c3ccc(F)cc3)CCOCC2)cc1F | -20.17
11 | COCCN1C(=O)CC[C@]12CC[C@@H](NCc1ccc(OC)cc1)CC2 | -14.96
12 | CN(C)C[C@H]1OC[C@@H]2CN(C(=O)NCc3cccc(F)c3)CC[C@@H]21.O=C(O)C(F)(F)F | -10.24
13 | Cc1cc(N(C)CCCn2cccn2)nc(N)n1 | 93.8
14 | COCC(=O)N1CCC(c2noc3nc(C)cc(C(F)(F)F)c23)CC1 | -9.714
15 | O=C(c1cc(C2CC2)on1)N1CCC(Oc2ncccc2Cl)CC1 | 9.581
16 | Cc1cc(C(=O)N2C[C@@H]3COC[C@]3(COCc3cccnc3)C2)no1 | -1.047
17 | CC(C)CC(CCO)CNC(=O)N1CCC1(C)C (stereo not drawn) | -13.05
18 | CCCc1nc(C)cc(N2CCNC(C(=O)NC3CC3)C2)n1 (stereo not drawn) | -8.099
19 | C1CCC(c2nn3c(C4CCCO4)nnc3s2)C1 (stereo not drawn) | 94.06
20 | Cn1ncc(NC(=O)c2noc3c2CCCC3)c1C(N)=O | 112.2
21 | CCOc1ncccc1CNC(=O)N1CCC(n2cncn2)CC1 | 108.5
22 | Cc1nc(CC(=O)N2CCCN(c3ccc(F)cc3)CC2)cs1 | 6.987

Row | Structure (SMILES) | Percent Effect [%]
23 | CCN(CC)Cc1ccc(C(=O)NC2CCc3cc(Br)ccc32)o1 (stereo not drawn) | -2.859
24 | Cc1ncsc1CCC(=O)N1CCN(CCn2cncn2)CC1 | -30.48
25 | Cc1nccc(CN2CCC(c3nnsc3S(C)(=O)=O)CC2)n1 | 2.937
26 | N#Cc1ccnc(N2CCN(CC(O)c3ccc(F)c(F)c3)CC2)c1 (stereo not drawn) | -18.53
27 | COc1cc2[nH]c(=O)c(CN3CCC[C@H]3CO)cc2c(OC)c1OC | 3.209
28 | CC(C)c1ccc(-n2ncc(C(=O)NCC3COC(C)(C)O3)c2N)cc1 (stereo not drawn) | 161.1
29 | CC(C#N)CN(C)C(=O)CCNC(=O)OCC(F)(F)F (stereo not drawn) | 112.9
30 | O=C(c1cc(=O)[nH]c(=O)[nH]1)N1CCCCC1c1nc2cc(F)ccc2[nH]1 (stereo not drawn) | -7.879
31 | Cn1cc(CN2CC[C@@H]3[C@@H](CCC(=O)N3CCC3=CCCCC3)C2)cn1 | -6.139
32 | COc1cc2c(nn1)CCN(Cc1nnc(Cc3ccccc3)o1)C2 | 16.22
33 | Cc1ccc(NC(=O)NC(C)c2nc[nH]n2)s1 (stereo not drawn) | 10.15
34 | Cn1ncc2c(=O)[nH]c(CN3CCCC3CCc3ccccc3)nc21 (stereo not drawn) | 94.92
35 | CCc1nc(COc2ccc(N(C)C(C)=O)cc2)no1 | -47.78
36 | CC1CCCCN1Cc1nc(C2CC2)no1 (stereo not drawn) | 23.82
37 | COc1cc(C(=O)N(C)Cc2cc(C(=O)O)c(C)o2)cc(OC)c1OC | -0.7675
38 | Cc1ccc(C(=O)N(Cc2ccc(F)cc2)C2CC2)c(=O)[nH]1 | -2.478
39 | Cc1cc(C)n2c(CCCNS(=O)(=O)c3ccc(F)cc3)nnc2n1 | 115.4
40 | O=C(O)[C@@H]1OCC(=O)N(Cc2cccc(Cl)c2)[C@@H]1c1ccccc1 | 105.3
41 | O=C(CNC(=O)c1c[nH]c2ccccc12)NCCCn1ccnc1 | 13.72
42 | Cc1nccn1C1CCCN(C(=O)c2ccc3c(c2)OCCCO3)C1 (stereo not drawn) | 112.3
43 | O=C(O)C(F)(F)F.O=C(O)C(F)(F)F.c1cnc(N2CCOCC3(CCCN(CC4CC4)C3)C2)cn1 (stereo not drawn) | -18.67
44 | Cc1cnn(CC2CCCN2Cc2nnsc2Cl)c1 (stereo not drawn) | -1.868

Row | Structure (SMILES) | Percent Effect [%]
45 | Cc1cnn(CC2CN(Cc3ccc(C(N)=O)cc3)CCO2)c1 (stereo not drawn) | 85.4
46 | Cc1c[nH]nc1C1CCN(C(=O)C2CCC2)CC1 | 187.6
47 | CCCC(=O)N1CCC(C(=O)NCCN2CCC(C)CC2)CC1 | 2.916
48 | O=C(O)C(F)(F)F.O=C(c1ccccc1F)N1C[C@@H]2COC[C@]2(COCc2cccnc2)C1 | 3.343
49 | COCCNC(=O)[C@@H]1C[C@@H]2CCN(c3ncccn3)C[C@H]2O1.O=C(O)C(F)(F)F | 90.69
50 | c1ccc(C[C@H]2[C@H](N3CCOCC3)CCN2Cc2cccnc2)cc1 | -10.76
51 | Cc1cncc(C2CCN(C(=O)c3ccc(-n4cccn4)nc3)CC2)n1 | 157.3
52 | Cc1n[nH]c(C)c1C1CCCN1C(=O)c1coc(Br)c1 (stereo not drawn) | 4.835
53 | O=C(CCn1cccn1)N1CC[C@@H](c2ccc3ccccc3c2)[C@H](O)C1 | 28.28
54 | CC(c1ccco1)N(C)C(=O)NCCOc1ccc(C#N)cc1 (stereo not drawn) | 99.5
55 | Cc1cc(-c2nn3c(C4CC4)nnc3s2)on1 | 189.6
56 | CCc1cnc(N2C[C@H]3C[C@H](C(=O)N4CCOCC4)[C@@H](C2)O3)nc1.O=C(O)C(F)(F)F | 104.4
57 | NC(=O)C1CCN(C(=O)Cn2nc(-c3ccccc3)oc2=O)C1 (stereo not drawn) | -8.478
58 | c1ccc(-n2ncc(CNC3CCc4ncnn4C3)n2)cc1 (stereo not drawn) | -11.2
59 | CC(c1nc(C2CC2)no1)N1CCN(Cc2cccc(C#N)c2)CC1 (stereo not drawn) | -8.29
60 | Cc1nc(CN2CCCCC2CCc2cccs2)co1 (stereo not drawn) | 96.55
61 | O=S1(=O)NCC2(CCN(c3ncc(F)cn3)CC2)COc2ccccc21 | -10.54
62 | O=C(c1cccnc1)N1CCc2c(COCC3CC3)cncc2C1 | 11.19
63 | CNC(=O)c1cccc(NC(=O)NCc2ccccc2)c1C | 3.946
64 | O=C(CCSc1ccccc1)NS(=O)(=O)c1ccc2c(c1)OCCO2 | 13.89
65 | CC(C#N)(NC(=O)Cn1cc(I)cn1)C1CC1 (stereo not drawn) | 6.618
66 | CCCS(=O)(=O)c1ccc(N2CCC(Cc3ccccc3)CC2)nn1 | 21.52

Row | Structure (SMILES) | Percent Effect [%]
67 | Cc1cc(-c2n[nH]c3c2CN(S(=O)(=O)c2ccsc2)CC3)c(C)o1 | 6.081
68 | CN(C)c1cc(CNC(=O)Nc2ccc(F)cc2)ccn1 | 2.745
69 | COC(=O)c1ccc(NC(=O)[C@@H]2CCCN2C(=O)c2ccco2)s1 | -1.409
70 | CN(C)C(C)(C)CNCc1cn(C)nc1-c1cccnc1.Cl | 8.677
71 | CN(CC(=O)Nc1ccccc1)C(=O)CN(C)c1ccc(Cl)cn1 | -3.187
72 | COc1ccccc1C1(CNc2snc(Cl)c2C#N)CCCC1 | -12.01
73 | CC(C)[C@H]1CN(S(=O)(=O)c2cccnc2)C[C@@H]1N | -3.763
74 | Cc1nc2cc(=O)[nH]n2c(C)c1CC(=O)Nc1ccc2ccccc2n1 | -9.33
75 | CN1CCC(N(Cc2ccco2)S(=O)(=O)c2ccc(Br)cc2Cl)CC1 | 36.62
76 | O=C(NCCN1CCOCC1)Nc1cnc2cc(Cl)ccc2c1O | 96.85
77 | COc1cc(C(N)=O)c(N(C)S(C)(=O)=O)cc1OC | -14.68
78 | COCCN1CCN(C(=O)N2CCCC2)Cc2ccc(C)nc21.O=C(O)C(F)(F)F | 6.866
79 | Cc1ccoc1C(=O)NCCOc1ccc(C(F)(F)F)cn1 | -4.463
80 | Cc1ccc(-c2nc(C(=O)N(C)CC(=O)N(C)C)cs2)c(C)c1 | -25.77
81 | NC(=O)N1CCCC(C(=O)NCCOc2ccc(F)cc2F)C1 (stereo not drawn) | -7.563
82 | C1CC(CN2CCCCC2C2OCCO2)C1 (stereo not drawn) | 19.65
83 | CCc1ccccc1CN1CCN(Cc2ncc[nH]2)[C@H]2CS(=O)(=O)C[C@H]21 | 21.76
84 | COCCn1cc(NC(=O)C(C)CCc2ccccc2F)ccc1=O (stereo not drawn) | -6.604
85 | Cc1cccnc1NC(=O)c1ccc(-n2cncn2)nn1 | -9.23
86 | COc1ccc(CCC(=O)N2CCNCC2C(=O)N2CCCC2)cc1 (stereo not drawn) | 99.9
87 | COc1cc(NC(=O)CCn2nc(-c3cccs3)oc2=O)cc(OC)c1 | 106.6
88 | CNC(=O)c1ccc(OC2CCN(S(C)(=O)=O)CC2)c(Cl)c1 | -16.21

Row | Structure (SMILES) | Percent Effect [%]
89 | Cc1noc(C)c1-c1cc(CCC2CN(C(=O)CN)CCO2)ncn1 (stereo not drawn) | 152
90 | O=C(c1ccnc(-n2cnnc2)c1)N1CCCC2(CCOC2)C1 (stereo not drawn) | 13.33
91 | Cn1cc(C2COC3(CCN(C(=O)Cc4ccccc4)CC3)C2)cn1 (stereo not drawn) | 95.06
92 | Cc1ccc(S(=O)(=O)N2CC(C)Oc3ncccc32)c(F)c1 (stereo not drawn) | -7.297
93 | O[C@@H]1CN(c2nc3ccccc3s2)CC[C@H]1c1ccc2c(c1)OCO2 | 110.1
94 | CCc1nc(NS(=O)(=O)c2cc(C)cc(F)c2)no1 | -9.734
95 | Cc1ccccc1CC1(CO)CCCN(c2ncnc3sccc23)C1 (stereo not drawn) | 23.07
96 | CC1(C)CN(CC(F)(F)F)CCN1CC(N)=O | 0.007489
97 | Cc1nc(-c2ccsc2)ccc1C(=O)N1CCn2c(C)nnc2C1 | -2.134
98 | CCS(=O)(=O)N1CCN(C(=O)NC(C)C)CC2(CC(=O)N(C)C2)C1 (stereo not drawn) | -2.042
99 | CCn1nc2c(cc1=O)CN(CCOc1cccc(C#N)c1)CC2 | -9.961
100 | O=C(NCc1ccc(F)cc1F)C(c1cccnc1)N1CCOCC1 (stereo not drawn) | -3.204
101 | Cc1nn(CC(=O)N2CCN(Cc3cn(C)nc3C)CC2)cc1Br | 147.4
102 | CNS(=O)(=O)c1ccc(CNC(=O)Nc2ccccn2)s1 | -5.463
103 | Cc1cc2[nH]c(CN3CCOC(c4ccc(Cl)cc4)C3)cc(=O)n2n1 (stereo not drawn) | -2.359
104 | Cc1ncc(CN(C)CC(O)c2ccc(Br)cc2)s1 (stereo not drawn) | 5.745
105 | Cn1cc(-c2cnc(N3CCCC3)nc2)cc1C(=O)O | -13.43
106 | CCOc1cc([C@H]2N[C@@H](c3nc(C)cs3)Cc3ccsc32)ccc1OC | 131.4
107 | Cc1[nH]ncc1CCCNC(=O)N1CCOC(C)C1 (stereo not drawn) | -4.876
108 | C[C@@H]1CN(Cc2ccc(C(F)(F)F)cc2F)CC[C@]1(C)O | -2.035
